KDM5B inh = inhibitors of human KDM5B histone demethylase; Q9UGL1; KDM5B demethylase, FDH-coupled NADH fluorescence (FDH is formaldehyde dehydrogenase); Potency, µM (titrated, usually from 57.7 µM), hits mostly inhibitors; hit rate 2.6% among 220,000; AID 1347165; note: potency is the fitted concentration of half-maximal effect; 0% is about no effect; nearly all actives have a fitted effect of over 70% in size
Target sequence (Q9UGL1 whole entry, looked up): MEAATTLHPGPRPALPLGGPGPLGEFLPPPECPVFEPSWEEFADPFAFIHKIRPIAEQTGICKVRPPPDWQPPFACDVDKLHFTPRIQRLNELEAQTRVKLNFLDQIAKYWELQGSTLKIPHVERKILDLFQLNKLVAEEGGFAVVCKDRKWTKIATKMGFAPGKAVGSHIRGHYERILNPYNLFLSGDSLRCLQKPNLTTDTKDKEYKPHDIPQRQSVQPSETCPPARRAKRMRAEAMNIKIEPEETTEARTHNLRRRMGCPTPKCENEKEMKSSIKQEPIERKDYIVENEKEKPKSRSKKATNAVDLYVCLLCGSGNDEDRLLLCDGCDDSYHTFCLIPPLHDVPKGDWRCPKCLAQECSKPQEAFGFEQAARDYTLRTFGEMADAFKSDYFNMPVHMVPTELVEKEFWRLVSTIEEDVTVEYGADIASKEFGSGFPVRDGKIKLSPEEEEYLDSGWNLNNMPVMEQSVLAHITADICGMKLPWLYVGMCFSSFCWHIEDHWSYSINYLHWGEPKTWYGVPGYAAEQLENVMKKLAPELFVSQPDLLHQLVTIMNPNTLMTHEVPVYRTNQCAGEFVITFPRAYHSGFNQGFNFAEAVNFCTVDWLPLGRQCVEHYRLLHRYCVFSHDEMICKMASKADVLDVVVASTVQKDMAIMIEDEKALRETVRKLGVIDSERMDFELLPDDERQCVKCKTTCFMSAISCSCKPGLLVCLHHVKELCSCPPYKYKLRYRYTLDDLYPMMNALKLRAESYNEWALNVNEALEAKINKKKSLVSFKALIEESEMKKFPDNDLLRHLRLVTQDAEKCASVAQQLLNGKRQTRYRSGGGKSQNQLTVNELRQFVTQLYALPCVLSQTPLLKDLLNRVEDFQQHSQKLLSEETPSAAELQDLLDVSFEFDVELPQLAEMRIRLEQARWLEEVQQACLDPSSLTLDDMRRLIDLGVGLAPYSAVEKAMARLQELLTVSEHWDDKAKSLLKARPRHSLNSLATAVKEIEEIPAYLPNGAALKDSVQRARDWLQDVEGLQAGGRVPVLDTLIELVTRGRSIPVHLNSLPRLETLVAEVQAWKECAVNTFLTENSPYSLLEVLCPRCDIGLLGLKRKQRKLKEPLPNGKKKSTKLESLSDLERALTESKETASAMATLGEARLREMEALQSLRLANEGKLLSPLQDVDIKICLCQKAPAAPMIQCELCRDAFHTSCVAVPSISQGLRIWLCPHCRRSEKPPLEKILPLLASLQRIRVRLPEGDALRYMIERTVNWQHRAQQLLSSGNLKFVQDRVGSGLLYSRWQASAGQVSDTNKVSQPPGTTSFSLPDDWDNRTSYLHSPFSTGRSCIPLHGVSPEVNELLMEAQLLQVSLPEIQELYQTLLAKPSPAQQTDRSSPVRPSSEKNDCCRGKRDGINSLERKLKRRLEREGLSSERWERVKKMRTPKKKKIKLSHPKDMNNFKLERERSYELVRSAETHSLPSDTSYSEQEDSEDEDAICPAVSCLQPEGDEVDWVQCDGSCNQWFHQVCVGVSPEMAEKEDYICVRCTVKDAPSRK
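Compound dilutions met 200 nM (final) KDM5BΔAP for 10 min at room temperature before substrate addition. The substrate mix held 12.5 µM H3K4me3 with cofactors 25 µM α-ketoglutarate and 50 µM Fe²⁺. NADH signal gain over 30 min defined activity.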
IP6K1 inhibitor = IP6K1 kinase inhibition | AID 1645851 | activity change, % (series mostly up to about 58 µM) | hit rate 0.81% among 140,000 | Q92551 | IP6K1 kinase, ADP-Glo luminescence, 2 h; hits give low values; in the data active = activity change below about -25%; note: % is set by controls: 0 for no effect and ±100 for the full control effect
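ADP-Glo luminescence measures ADP made by human IP6K1 during a 2 h RT reaction with ATP/IP6 (mix at 1.3 mM/130 uM); top library doses 57.5 and 19.1 uM final.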
SNCA expr inh = inhibitors of alpha-synuclein (SNCA) gene expression. HEK-293 SNCA-luciferase knock-in, luminescence, 24 h. Potency, µM (highest dose often 57.2 µM), inactives show top-dose activity change, negative = inhibition, hits mostly inhibitors. hit rate 0.17% among 140,000. AID 1671194;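 note: potency is the fitted concentration of half-maximal effect; plate controls were DMSO cells for no effect and cell-free wells for full effect; nearly all actives have a fitted effect of over 45% in size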
SNCA viab count = cell viability loss counter-screen; HEK-293-SNCA-luc viability, GF-AFC fluorescence, 24 h; Potency, µM (titrated, usually from 57.1 µM), for inactives: top-dose activity change, negative = cytotoxicity, hits mostly cytotoxic; hit rate 0.12% among 150,000; AID 1671193;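 note: potency is the fitted concentration of half-maximal effect; 0% = DMSO-treated cells and -100% = medium-only wells without cells; nearly all actives have a fitted effect of over 30% in size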
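Cytotoxicity counterscreen: after 24 h compound treatment of genome-edited SNCA-luciferase HEK-293 cells, live-cell protease substrate GF-AFC read by fluorescence after 30 min; activity scaled between DMSO (0%) and medium-only (-100%), curves Hill-fitted.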
IP6K1 inh cnf = human IP6K1 inhibition, confirmatory. shares compounds with IP6K1 inhibitor. recombinant IP6K1 kinase, ADP-Glo luminescence, 2 h. Potency, µM (series often up to 49 µM), without a hit: at the top dose activity change, negative = inhibition, usual class: inhibitors. hit rate 13% among 1,200. AID 1645852; note: potency is the fitted concentration of half-maximal effect; % is set by controls: 0 for no effect and ±100 for the full control effect; nearly all actives have a fitted effect of over 65% in size
Active calls of the source: *; i = inactive; ? = inconclusive; · = no result given; [ ] = dose if it differs, or a comment. An excerpt weighted towards active compounds, which were near 2.9% of everything screened. Unless noted, calls come from the whole dose curve; as a rule, active = well fitted curve in the direction sought with a large enough effect; inconclusive = small, poorly fitted or top-dose-only effect, or another doubt; inactive = no such curve, though single readings can be large; an effect the other way counts as inactive or inconclusive.

SMILES	KDM5B inh	IP6K1 inhibitor	SNCA expr inh	SNCA viab count	IP6K1 inh cnf
Cc1noc(C)c1[S+](=O)([O-])N1CCCC1C(=O)N1CCC(c2nc3ccncc3[nH]2)CC1 (centres undefined)	·	-31*	34%	2%	-14%
CCOC(=O)c1ccc(NC(=O)CSc2nc3cc4ccccc4cc3[nH]2)cc1	?	-26*	-2%	-6%	15%
COc1ccc(-c2csc(NCC(C)C)n2)cc1OC	i	·	·	·	·
CN(C)c1cc(=O)c2ccnc(N3CCN(c4ccccn4)CC3)c2o1	i	-27*	-7%[87.6 µM]	8%[87.6 µM]	?
COc1ccc(Cl)cc1NC(=O)Cn1ncc2c3ccccc3n(Cc3ccccc3)c2c1=O	?	-27*	11%	2%	-2%
COc1ccc(Cc2nc3nccc(-c4ccc5c(c4)OCCCO5)n3n2)cc1	?	12	2%	4%	·
CC(=O)N/N=C/c1ccc(C)c(C)c1C	i	·	·	·	·
NC(=O)Cc1c[nH]c2ncc(-c3ccccc3C(F)(F)F)cc12	?	-34*	-11%[87.6 µM]	-10%[87.6 µM]	?
COc1ccc(-c2ccc(C(=O)N(C)C)c(Cl)c2)nn1	·	-46*	·	·	?
COc1ccc(OC)c(CNS(=O)(=O)c2cc(-c3onc(C)c3C)ccc2C)c1	i	-46*	7%	3%	33%
Cc1ccc(NC(=O)CCn2cccn2)cc1Cl	i	-13	34%	4%	·
CC1(CCCCN2CCOCC2)COc2ccc(C(=O)Nc3cccnc3)cc2N1 (centres undefined)	?	10	62%[87.6 µM]	-4%[87.6 µM]	·
C=CCNC(=S)NC1CC1	i	·	·	·	·
Cc1ccc(CCNC(=O)CCn2nc(-c3ccc(Cl)cc3)ccc2=O)cc1	?	-28*	21%	-1%	-6%
CCOc1ccccc1-c1noc(-c2nnn3c2COC(c2ccc(F)cc2)C3)n1 (centres undefined)	?	9	1%	2%	·
c1cnc2cc3c(cc2n1)C1CNCC3C1	·	1	2%	9%	·
Cc1cccc(C(=O)N2CCC(Cc3nc(-c4cnccn4)no3)CC2)c1	i	-27*	-11%	-11%	4%
Cc1cccc(NC(=O)Cn2c(N(C)Cc3ccccc3)nc(C)cc2=O)c1	i	9	-13%	10%	·
CCOC(=O)c1ccc(NC(=O)CSc2nnc(-c3ccccc3C)n2Cc2ccco2)cc1	i	·	·	·	·
Cc1cccc(-c2nnc(SCCC(=O)O)o2)c1	?	-37*	?	14%	?
COc1ccc(S(=O)(=O)N(CC(=O)NC(C)c2ccccc2)c2ccc(C)cc2)cc1OC (centres undefined)	i	-33*	6%	2%	?
CN(C)C(=O)N1C2CCC1CN(c1ccc(C(F)(F)F)cc1)C2	i	-27*	?	-11%	?
Cc1nnsc1C(=O)Oc1ccc(Cl)cc1	?	-26*	-11%	6%	-4%
C#CCNC(=O)C[C@@H]1c2nc(NC(=O)c3ccc(F)cc3)sc2C[C@@H]2[C@](C)(CO)[C@H](O)CC[C@]21C	?	-1	-22%	-8%	·
C[S+](=O)([O-])N1CCC(Cn2ccc3c(N4CCOCC4)nc(-c4ccccc4F)cc32)CC1	?	-14	-7%	10%	·
SMILES	KDM5B inh	IP6K1 inhibitor	SNCA expr inh	SNCA viab count	IP6K1 inh cnf
Cc1ccc(B(O)O)c2cccnc12	i	·	·	·	·
O=C([C@H]1CCCN1C(=O)c1cccc(Cl)c1)N1CCCC(c2nc3ccncc3[nH]2)C1 (some centres undefined)	·	4	-11%	-2%	·
Cc1ccccc1C(=O)N1CCn2c(nn(-c3ccc([N+](=O)[O-])cc3)c2=O)C1	i	14	0%	-8%	·
Cc1cccc(C(=O)N2CCN(Cc3nc(N)c4ccccc4n3)CC2)c1	i	·	·	·	·
CCOc1ccccc1C(=O)NCc1nnc2c(-c3nc(C4CC4)no3)cccn12	i	3	9%	-5%	·
CN(C)C/C=C/C(=O)Nc1cccc(C(=O)Nc2ccc(Nc3nccc(-c4cccnc4)n3)cc2)c1	·	-29*	·	?	?
CCOC(=O)c1csc(Nc2ccc(Cl)cc2)n1	·	-27*	·	-12%	?
CCN(CC)C(=O)CCc1c(C)nn(-c2ccccc2)c1Oc1ccc(F)cc1F	i	12	-28%	-18%	·
Cc1cccc2c1NC(=O)C2(c1ccc(O)cc1)c1ccc(O)cc1	·	-26*	·	-7%	1%
COc1ccc(-c2cnc3[nH]cc(CC(N)=O)c3c2)cc1OC	?	-31*	16%[87.6 µM]	-7%[87.6 µM]	?
O=C(Nc1ccc(Br)cc1)c1cc(S(=O)(=O)NC2CCCC2)ccc1F	i	-35*	7%	-3%	-11%
CN(C)c1ncc2nc(-c3ccccc3)c(=O)n(Cc3cccs3)c2n1	·	·	-29%	?	·
CCn1c(=O)c2cc(C(=O)N(C)c3ccccc3C)sc2c2ccccc21	i	·	·	·	·
O=C(c1ccc[n+]([O-])c1)N1CCOC(CC(c2ccccc2)c2ccccc2)C1 (centres undefined)	i	13	-23%	6%	·
CC(C)(C)c1ccc(-c2nc(C3CC(=O)N(c4ccc(F)cc4)C3)no2)cc1 (centres undefined)	i	-14	37%	3%	·
COCCNC(=O)[C@@H](C)C1CC[C@@]2(C)Cc3sc(CSc4ccccc4)nc3[C@@H](C)[C@@H]2[C@H]1O (some centres undefined)	i	11	-15%	-1%	·
COc1cccc(NC(=O)C2(C)CN(C)Cc3ccc(NCc4ccccc4)nc32)c1 (centres undefined)	?	-5	-14%[87.6 µM]	-26%[87.6 µM]	·
CCS(=O)(=O)N1CC(=O)N(c2ccc(Cl)cc2)C(C)(C(=O)NC2CCCCCC2)C1 (centres undefined)	i	-34*	20%	-21%	3%
CN(C)c1ccc(C2CC(c3c(O)n(C4CCCCC4)c(=O)[nH]c3=O)=Nc3ccccc3S2)cc1 (centres undefined)	?	-32*	-14%	4%	16%
Cc1cc(NC(=O)c2cccc(NC(=O)/C=C/CN(C)C)c2)ccc1Nc1nccc(-c2cccnc2)n1	·	-34*	·	-31%	?
O=C1Nc2ccc(-c3ccc(F)cc3F)cc2C(=O)N2CC[C@H](NC(=O)N3CCOCC3)[C@@H]12	i	2	11%	-13%	·
CN(C)C(=O)c1ccc(-c2ccc3ncnc(N4CCNCC4)c3c2)cc1	·	·	50%	-9%	·
O=C(Nc1ccccc1C(=O)NCC(F)(F)F)c1cnccn1	i	·	·	·	·
Cn1cnc2cc(-c3ccc(F)cc3)cc(C(=O)NCCc3cnc[nH]3)c21	?	-31*	-28%[87.6 µM]	-2%[87.6 µM]	?
Cc1ccccc1C(=O)N1CCC2(CC1)N=C(c1cccc(Br)c1)NO2	i	10	?	8%	·
Cc1c(Cn2c(C)nc3c(C(=O)O)cc(N4CCOCC4)cc32)cccc1C(F)(F)F	·	-7	-15%	7%	-12%
